From PubChem BioAssay AID463173 (ICCB-Longwood Screening Facility, Harvard Medical School, 2010)
Among all 52,000 compounds or so, about 4,300 (8.3%) were called active. Cut-off read from the data, not from the text of the source: active = survival mostly below about 52% (no sharp cut-off); inactive = mostly above about 56%. The list comes from a sample in which actives are over-represented; it also holds similar structures and randomly drawn compounds.

These molecules were tested on DeltatarO mutant (assay: S. aureus survival, RN4220 and DeltatarO strains – OD600, teichoic acid synthesis inhibitors, primary screen (AID 463173)). Details: S. aureus RN4220 wild type/DeltatarO growth, OD600, 18 h, active compounds read low, screened at 18.75 µg/mL (by protocol).

Q: How did the survival turn out when `CCN1C(=O)/C(=C\C=C2/N(CC)c3ccc(C(=O)OC)cc3N2CC)SC1=S` was run?
A: Its survival is 78% (inactive).

Q: For `O=C1CC(NC2CC2)C(=O)N1c1ccccc1` (stereo not given), which survival is on record?
A: Its survival is 93% (inactive).

Q: `COc1ccc(NC(=O)c2cc3c(C)nn(-c4ccccc4)c3s2)c(OC)c1` was tested. Which survival did it give?
A: The survival was 59% (inactive).

Q: With `COc1cccc(OC)c1C(=O)Nc1cccc(-c2nc3cc(C)cc(C)c3o2)c1` as the molecule, how does the survival read?
A: The survival was 68% (inactive).

Q: Which survival does the source give for `CC(C)CCN1C(=O)c2ccccc2CC1(C)C(=O)NC1CCC(C)CC1` (stereo not given) here?
A: Its survival is 100% (inactive).

Q: With `CCN1C(=O)c2ccccc2Sc2ccc(NC(=O)Nc3cc(C)cc(C)c3)cc21` as the molecule, how does the survival read?
A: Its survival is 67% (inactive).

Q: How did the survival turn out when `Oc1ccc(-c2nc(-c3ccccc3)c(-c3ccc(Br)cc3)[nH]2)cc1` was run?
A: The survival was -4% (active).

Q: How did the survival turn out when `Cc1ccc2cccc(NC(=O)c3ccc(-c4cc(Cl)ccc4Cl)o3)c2n1` was run?
A: The survival was 71% (inactive).

Q: Which survival does the source give for `Cc1nnc2c(Nc3cccc(O)c3)nc3ccccc3n12` here?
A: Its survival is 68% (inactive).

Q: With `CCCCN1C(C(=O)c2ccccc2)=C(OC(C)=O)c2ccccc2S1(=O)=O` as the molecule, how does the survival read?
A: The survival was -4% (active).

Q: How did the survival turn out when `O=C(Cn1nc(C(F)(F)F)c2c1CCC2)Nc1ccc(Cl)cc1` was run?
A: The survival was 54% (inactive).

Q: Which survival does the source give for `CCc1ccc(NC(=O)Cn2c(=O)n(Cc3ccco3)c(=O)c3cccnc32)cc1` here?
A: Its survival is 82% (inactive).

Q: `CCOc1ccccc1CNC(=O)c1cccn1-c1nnc(N2CCCCC2)s1` was tested. Which survival did it give?
A: Its survival is 131% (inactive).

Q: `CC1CCN(C(=O)c2c(NC(=O)c3ccccc3F)sc3c2CCC(C(C)(C)C)C3)CC1` (stereo not given) was tested. Which survival did it give?
A: The survival was -4% (active).

Q: `CCN1CCc2nc3sc(C(=O)Nc4ccccc4OC(F)(F)F)c(N)c3cc2C1` was tested. Which survival did it give?
A: The survival was 44% (active).

Q: For `Cc1ccc(-c2noc(-c3ccccc3NC(=O)c3ccccc3)n2)cc1`, which survival is on record?
A: Its survival is 69% (inactive).

Q: Which survival does the source give for `CCOc1ccccc1CNC(=O)c1ccc2nc(Cc3ccc(OC)cc3)oc2c1` here?
A: The survival was 73% (inactive).

Q: Which survival does the source give for `CCOc1ccc(-c2cc(C(=O)NCc3ccc(OC)cc3)c3c(-c4ccc(F)cc4)[nH]nc3n2)cc1` here?
A: The survival was 77% (inactive).

Q: With `COc1cc(-c2nnc(SCC(=O)Nc3cccc(C#N)c3)o2)cc(OC)c1OC` as the molecule, how does the survival read?
A: Its survival is 110% (inactive).

Q: Which survival does the source give for `Cc1ccccc1CNC(=O)c1ccc(Cn2c(SCc3cccc(F)c3)nc3cccnc32)cc1` here?
A: Its survival is 89% (inactive).

Q: With `CCN(C(=O)c1cn(CC(C)C)c(=O)c2cc(OC)c(OC)cc12)c1cc(OC)ccc1OC` as the molecule, how does the survival read?
A: The survival was 55% (inactive).

Q: For `O=C(CSc1nnc(-c2cccs2)o1)Oc1ccccc1Cl`, which survival is on record?
A: Its survival is 81% (inactive).

Q: How did the survival turn out when `CCC(CC)c1nn2c(=O)cc(COc3ccc(NC(=O)c4ccccc4C)cc3)nc2s1` was run?
A: The survival was 81% (inactive).

Q: For `COc1ccc(C)c2sc(NC(=O)c3ccc(S(=O)(=O)N4CCCCC4)cc3)nc12`, which survival is on record?
A: The survival was 92% (inactive).

Q: How did the survival turn out when `Cc1ccccc1OCCCCn1c(-c2ccc(Cl)cc2)nc2ccccc2c1=O` was run?
A: Its survival is 71% (inactive).
